Assay results published in PubChem BioAssay (NCATS).
Records with an inconclusive call do not appear. Where a call stands in place of a potency, no number is given. Active and inactive are the calls of the source. The call rests on the fitted dose curve; in most records, active means well fitted inhibition curve with a large enough effect; inconclusive means small, poorly fitted or top-dose-only effect; inactive means flat fitted curve, though single readings scatter.

How the values were obtained:
Test in all cases: qHTS profiling for inhibitors of Plasmodium falciparum proliferation (AID 504749); further: nearly all actives have a fitted effect of over 60% in size
Conditions in all cases: P. falciparum in erythrocytes, SYBR Green DNA, 72 h; series mostly up to 28.7 µM
AS120 = test system: AS120
Procedure, shortened: (§1)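 Quantitative HTS: compounds pinned into medium, infected erythrocytes added (0.3% parasitemia, 2.5% hematocrit), 72 h culture at 37 C under 5% CO2. Saponin/Triton lysis with SYBR Green I, overnight RT, then fluorescence read.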

ATS189 = test system: ATS189
Procedure, shortened: as §1

CP185 = test system: CP185
Procedure, shortened: as §1

CP191 = test system: CP191
Procedure, shortened: as §1

CP192 = test system: CP192
Procedure, shortened: as §1

CP194 = test system: CP194
Procedure, shortened: as §1

CP201 = test system: CP201
Procedure, shortened: as §1

CP237 = test system: CP237
Procedure, shortened: as §1

CP238 = test system: CP238
Procedure, shortened: as §1

CP247 = test system: CP247
Procedure, shortened: as §1

CP286 = test system: CP286
Procedure, shortened: as §1

CP291 = test system: CP291
Procedure, shortened: as §1

CP305 = test system: CP305
Procedure, shortened: as §1

DIV30 = test system: DIV30
Procedure, shortened: as §1

Dd2 = test system: Dd2
Procedure, shortened: as §1

GB4 = test system: GB4
Procedure, shortened: as §1

HB3 = test system: HB3
Procedure, shortened: as §1

P94_40 = test system: P94_40
Procedure, shortened: as §1

TAB109 = test system: TAB109
Procedure, shortened: as §1

TAB113 = test system: TAB113
Procedure, shortened: as §1
Potency means the concentration at half of the fitted maximal effect.

Row | SMILES | Potency (AS120) | Potency (ATS189) | Potency (CP185) | Potency (CP191) | Potency (CP192) | Potency (CP194) | Potency (CP201) | Potency (CP237) | Potency (CP238) | Potency (CP247) | Potency (CP286) | Potency (CP291) | Potency (CP305) | Potency (DIV30) | Potency (Dd2) | Potency (GB4) | Potency (HB3) | Potency (P94_40) | Potency (TAB109) | Potency (TAB113)
1 | O=C(O)c1ccccc1-c1c2cc(Br)c(=O)cc-2oc2[c]([Hg])c(O)c(Br)cc12 | inactive | inactive | inactive | inactive | inactive | inactive | inactive | inactive | inactive | inactive | inactive | inactive | inactive | inactive | inactive | inactive | inactive | inactive | inactive | inactive
2 | CC(C)[C@@]1(NC(=O)[C@H]2CC3c4cccc5[nH]cc(c45)C[C@H]3N(C)C2)O[C@@]2(O)C3CCCN3C(=O)[C@@H](Cc3ccccc3)N2C1=O (stereo not given in full) | 0.891 µM (active) | 2.82 µM (active) | 10 µM (active) | 5.01 µM (active) | 7.57 µM (active) | 6.75 µM (active) | 10.7 µM (active) | 1.26 µM (active) | 3.98 µM (active) | 8.91 µM (active) | 3.98 µM (active) | 10.7 µM (active) | 6.75 µM (active) | 1.51 µM (active) | 2.82 µM (active) | 3.01 µM (active) | 2 µM (active) | 2 µM (active) | 4.47 µM (active) | 3.55 µM (active)
